Experimental data published in PubChem BioAssay (EPA / NIEHS).
Activity calls are given as the source filed them. How the source made its calls: active means hit-call score of the fitted dose curve at least 0.9, where 1 is the maximum; inactive means score below 0.9.

Experiments:
[1] = CEETOX_H295R_ESTRONE: CeeTox H295R High-throughput Steroidogenesis Assay for Estrone (AID 2283441); conditions: actives raise or lower the signal;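 further: estrone secreted into medium measured by LC-MS/MS after dansyl derivatization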
Summary of the method: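 H295R cells; 48 h forskolin (10 uM) prestimulation; 48 h compound exposure, 0.1% DMSO final. Medium estrone: MTBE extraction, dansyl derivatization, HPLC-MS/MS. Bidirectional fit vs DMSO.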

[2] = CEETOX_H295R_PROG: CeeTox H295R High-throughput Steroidogenesis Assay for Progesterone (PROG) (AID 2283442); conditions: actives raise or lower the signal;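 on AC50: human H295R adrenal cells primed with 10 µM forskolin before dosing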
Summary of the method: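 Measured analyte is progesterone secreted by H295R cells at 48 h of chemical treatment, following 10 uM forskolin priming. Quantitation used HPLC-MS/MS against a 7-point standard curve; cytotoxicity was checked by MTT absorbance.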

[3] = read-out: Tumor necrosis factor receptor superfamily member 6 (Homo sapiens) (UniProt P25445); test: LTEA_HepaRG_FAS: Life Technologies and Expression Analysis (LTEA) Assay for Fas cell surface death receptor (FAS) using HepaRG (AID 2283447); conditions: mRNA level, 48 h; actives raise or lower the signal
Summary of the method: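 Differentiated HepaRG cells in serum-free induction medium were exposed 48 h to 8 half-log concentrations up to 100 uM in 0.5% DMSO, in duplicate. FAS mRNA was measured by qRT-PCR normalised to ACTB, GAPDH and POLR2A; bidirectional fit versus DMSO.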

[4] = read-out: Fatty acid synthase (Homo sapiens) (UniProt P49327); test: LTEA_HepaRG_FASN: Life Technologies and Expression Analysis (LTEA) Assay for Fatty Acid Synthase (FASN) using HepaRG (AID 2283448); conditions: mRNA level, 48 h; actives raise or lower the signal
Summary of the method: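 Differentiated human HepaRG cells were exposed for 48 h in serum-free induction medium to eight half-log concentrations up to 100 uM in 0.5% DMSO, in duplicate. FASN mRNA was quantified by TaqMan qRT-PCR, normalized to ACTB/GAPDH/POLR2A, and fitted bidirectionally against DMSO.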

[5] = read-out: Cyclin D2 (CCND2), CCND2 (gene 894); test: LTEA_HepaRG_CCND2: Life Technologies and Expression Analysis (LTEA) Assay for Cyclin D2 (CCND2) using HepaRG (AID 2283449); conditions: mRNA level, 48 h; actives raise or lower the signal;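 further: CCND2 transcript measured by TaqMan qRT-PCR and normalised to three housekeeping genes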
Summary of the method: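 Chemicals in 0.5% DMSO, eight half-log concentrations from 100 uM top, were applied in duplicate for 48 h to human HepaRG cells in serum-free induction medium. CCND2 mRNA by TaqMan qRT-PCR, normalised to ACTB/GAPDH/POLR2A; bidirectional fit versus DMSO.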

[6] = read-out: Cyclin Dependent Kinase Inhibitor 1A (CDKN1A), CDKN1A (gene 1026); test: LTEA_HepaRG_CDKN1A: Life Technologies and Expression Analysis (LTEA) Assay for Cyclin Dependent Kinase Inhibitor 1A (CDKN1A) using HepaRG (AID 2283450); conditions: mRNA level, 48 h; actives raise or lower the signal
Summary of the method: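 Gain or loss of CDKN1A transcript is scored by bidirectional fitting against 0.5% DMSO vehicle. Human HepaRG cultures receive chemicals for 48 h across an 8-point series peaking at 100 uM; expression comes from qRT-PCR.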

[7] = read-out: flavin-containing dimethylaniline monooxygenases 3 (FMO3), FMO3 (gene 2328); test: LTEA_HepaRG_FMO3: Life Technologies and Expression Analysis (LTEA) Assay for flavin-containing dimethylaniline monooxygenases 3 (FMO3) using HepaRG (AID 2283453); conditions: mRNA level, 48 h; actives raise or lower the signal
Summary of the method: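 HepaRG, 48 h exposure, 8-pt half-log series from 100 uM, 0.5% DMSO vehicle, duplicates; FMO3 transcript by Fluidigm TaqMan qRT-PCR, housekeeping-normalized; gain/loss fit vs DMSO.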

[8] = read-out: CFLAR gene, CFLAR (gene 8837); test: LTEA_HepaRG_CFLAR: Life Technologies and Expression Analysis (LTEA) Assay for CFLAR gene using HepaRG (AID 2283455); conditions: mRNA level, 48 h; actives raise or lower the signal
Summary of the method: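 Differentiated HepaRG cells in serum-free induction medium were exposed 48 h in duplicate to eight half-log concentrations up to 100 uM in 0.5% DMSO; mRNA measured by TaqMan qRT-PCR, normalized to ACTB, GAPDH, POLR2A; bidirectional fitting versus DMSO.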

[9] = read-out: Forkhead box O1 (FOXO1), FOXO1 (gene 2308); test: LTEA_HepaRG_FOXO1: Life Technologies and Expression Analysis (LTEA) Assay for Forkhead box O1 (FOXO1) using HepaRG (AID 2283456); conditions: mRNA level, 48 h; actives raise or lower the signal
Summary of the method: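 Differentiated HepaRG cells, in serum-free induction medium with 0.5% DMSO, exposed 48 h in duplicate to 8-point half-log series from 100 uM. FOXO1 mRNA measured by TaqMan qRT-PCR, normalized to ACTB, GAPDH, POLR2A; bidirectional fit versus DMSO.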

[10] = read-out: growth arrest and DNA damage 45 (GADD45A), GADD45A (gene 1647); test: LTEA_HepaRG_GADD45A: Life Technologies and Expression Analysis (LTEA) Assay for growth arrest and DNA damage 45 (GADD45A) using HepaRG (AID 2283458); conditions: mRNA level, 48 h; actives raise or lower the signal
Summary of the method: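 Differentiated HepaRG cells were exposed in duplicate for 48 h in serum-free induction medium to 8-point half-log concentrations up to 100 uM in 0.5% DMSO. GADD45A mRNA was measured by TaqMan qRT-PCR, normalized to ACTB, GAPDH and POLR2A, with bidirectional fitting versus DMSO.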

[11] = read-out: Forkhead box O3 (FOXO3), FOXO3 (gene 2309); test: LTEA_HepaRG_FOXO3: Life Technologies and Expression Analysis (LTEA) Assay for Forkhead box O3 (FOXO3) using HepaRG (AID 2283459); conditions: mRNA level, 48 h; actives raise or lower the signal
Summary of the method: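 Differentiated human HepaRG cells, 48 h post-plating, exposed in duplicate for 48 h in serum-free induction medium; 8-point half-log series from 100 uM in 0.5% DMSO. FOXO3 mRNA by TaqMan qRT-PCR, normalized to ACTB/GAPDH/POLR2A; bidirectional fit versus DMSO.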

[12] = read-out: growth arrest and DNA damage 45 (GADD45B), GADD45B (gene 4616); test: LTEA_HepaRG_GADD45B: Life Technologies and Expression Analysis (LTEA) Assay for growth arrest and DNA damage 45 (GADD45B) using HepaRG (AID 2283461); conditions: mRNA level, 48 h; actives raise or lower the signal
Summary of the method: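 Human HepaRG monolayers receive chemicals for 48 h at eight half-log concentrations, highest 100 uM, in 0.5% DMSO. Expression is measured by TaqMan qRT-PCR and normalized to ACTB, GAPDH and POLR2A.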

[13] = read-out: ABC Transporter (ABCC3), ABCC3 (gene 8714); test: LTEA_HepaRG_ABCC3: Life Technologies and Expression Analysis (LTEA) Assay for ABC Transporter (ABCC3) using HepaRG (AID 2283462); conditions: mRNA level, 48 h; actives raise or lower the signal
Summary of the method: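 Transcriptional change of ABCC3 in HepaRG after 48 h treatment, determined by qRT-PCR normalized to endogenous controls. Concentrations spanned eight half-log steps to 100 uM in 0.5% DMSO.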

[14] = read-out: ABC Transporter (ABCC2), ABCC2 (gene 1244); test: LTEA_HepaRG_ABCC2: Life Technologies and Expression Analysis (LTEA) Assay for ABC Transporter (ABCC2) using HepaRG (AID 2283464); conditions: mRNA level, 48 h; actives raise or lower the signal
Summary of the method: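 After plating and 48 h culture, HepaRG medium is replaced with serum-free induction medium and chemicals are added (8 concentrations, max 100 uM, 0.5% DMSO) for 48 h. Total RNA then undergoes qRT-PCR for ABCC2 with housekeeping normalization.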

[15] = read-out: Broad substrate specificity ATP-binding cassette transporter ABCG2 (Homo sapiens) (UniProt Q9UNQ0); test: LTEA_HepaRG_ABCG2: Life Technologies and Expression Analysis (LTEA) Assay for ABC Transporter (ABCG2) using HepaRG (AID 2283465); conditions: mRNA level, 48 h; actives raise or lower the signal
Summary of the method: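 Differentiated HepaRG cells were exposed for 48 h in serum-free induction medium to 8 half-log concentrations, top 100 uM, in 0.5% DMSO. ABCG2 mRNA was measured by qRT-PCR, normalized to ACTB, GAPDH and POLR2A, with bidirectional fitting versus DMSO.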

[16] = read-out: ATP-citrate lyase (ACLY), ACLY (gene 47); test: LTEA_HepaRG_ACLY: Life Technologies and Expression Analysis (LTEA) Assay for ATP-citrate lyase (ACLY) using HepaRG (AID 2283466); conditions: mRNA level, 48 h; actives raise or lower the signal
Summary of the method: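 Differentiated HepaRG cells exposed 48 h in serum-free induction medium to eight half-log concentrations up to 100 uM in 0.5% DMSO, duplicates. Transcript measured by Fluidigm TaqMan qRT-PCR, normalized to ACTB, GAPDH, POLR2A; bidirectional fit versus DMSO.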

[17] = read-out: Cytochrome P450 (CYP1A1), CYP1A1 (gene 1543); test: LTEA_HepaRG_CYP1A1: Life Technologies and Expression Analysis (LTEA) Assay for Cytochrome P450 (CYP1A1) using HepaRG (AID 2283454); conditions: mRNA level, 48 h; actives raise or lower the signal
Summary of the method: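 Using HepaRG cultures with 0.5% DMSO as vehicle, eight-concentration exposures (max 100 uM) lasted 48 h. Transcript levels were measured by TaqMan qRT-PCR and normalized to ACTB, GAPDH and POLR2A.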

[18] = read-out: ABC Transporter (ABCB1), ABCB1 (gene 5243); test: LTEA_HepaRG_ABCB1: Life Technologies and Expression Analysis (LTEA) Assay for ABC Transporter (ABCB1) using HepaRG (AID 2283460); conditions: mRNA level, 48 h; actives raise or lower the signal
Summary of the method: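 HepaRG cells exposed in duplicate for 48 h in serum-free induction medium to eight half-log concentrations up to 100 uM in 0.5% DMSO. ABCB1 mRNA quantified by qRT-PCR, normalised to ACTB, GAPDH and POLR2A; fitted bidirectionally versus DMSO.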

[19] = read-out: ABC Transporter (ABCB11), ABCB11 (gene 8647); test: LTEA_HepaRG_ABCB11: Life Technologies and Expression Analysis (LTEA) Assay for ABC Transporter (ABCB11) using HepaRG (AID 2283463); conditions: mRNA level, 48 h; actives raise or lower the signal
Summary of the method: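 Differentiated human HepaRG cells in serum-free induction medium, dosed in duplicate for 48 h. Eight-point half-log series from 100 uM in 0.5% DMSO; ABCB11 mRNA by qRT-PCR, normalized to ACTB, GAPDH, POLR2A, fitted bidirectionally versus DMSO.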

[20] = CEETOX_H295R_TESTO: CeeTox H295R High-throughput Steroidogenesis Assay for Testosterone (TESTO) (AID 2283457); conditions: actives raise or lower the signal;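 further: cells exposed to chemicals for 48 h before medium collection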
Summary of the method: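 Steroidogenesis in H295R cells following OECD 456 with minor changes; 48 h exposure. Medium testosterone by HPLC-MS/MS, DMSO as baseline, with MTT viability run in parallel.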

Measured: AC50

Broad substrate specificity ATP-binding cassette transporter ABCG2 (Homo sapiens), sequence (Q9UNQ0 whole entry, looked up): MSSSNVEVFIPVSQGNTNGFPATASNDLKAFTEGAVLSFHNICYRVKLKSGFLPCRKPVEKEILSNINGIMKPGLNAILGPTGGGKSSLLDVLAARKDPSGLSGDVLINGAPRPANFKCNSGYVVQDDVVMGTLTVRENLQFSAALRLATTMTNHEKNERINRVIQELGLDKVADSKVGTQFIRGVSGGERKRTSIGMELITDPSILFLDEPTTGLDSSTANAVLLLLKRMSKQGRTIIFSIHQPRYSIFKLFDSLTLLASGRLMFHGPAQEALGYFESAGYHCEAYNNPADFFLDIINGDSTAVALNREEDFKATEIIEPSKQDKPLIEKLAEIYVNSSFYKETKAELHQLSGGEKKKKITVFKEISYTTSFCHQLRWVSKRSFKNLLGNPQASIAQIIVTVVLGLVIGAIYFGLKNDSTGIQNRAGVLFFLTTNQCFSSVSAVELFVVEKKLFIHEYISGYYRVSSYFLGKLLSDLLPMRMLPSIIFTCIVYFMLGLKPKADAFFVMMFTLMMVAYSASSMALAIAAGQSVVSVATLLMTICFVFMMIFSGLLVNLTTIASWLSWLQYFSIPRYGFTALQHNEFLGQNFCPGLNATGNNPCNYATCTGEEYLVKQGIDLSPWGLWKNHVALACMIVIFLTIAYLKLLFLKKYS
Fatty acid synthase (Homo sapiens), sequence (P49327 whole entry, looked up): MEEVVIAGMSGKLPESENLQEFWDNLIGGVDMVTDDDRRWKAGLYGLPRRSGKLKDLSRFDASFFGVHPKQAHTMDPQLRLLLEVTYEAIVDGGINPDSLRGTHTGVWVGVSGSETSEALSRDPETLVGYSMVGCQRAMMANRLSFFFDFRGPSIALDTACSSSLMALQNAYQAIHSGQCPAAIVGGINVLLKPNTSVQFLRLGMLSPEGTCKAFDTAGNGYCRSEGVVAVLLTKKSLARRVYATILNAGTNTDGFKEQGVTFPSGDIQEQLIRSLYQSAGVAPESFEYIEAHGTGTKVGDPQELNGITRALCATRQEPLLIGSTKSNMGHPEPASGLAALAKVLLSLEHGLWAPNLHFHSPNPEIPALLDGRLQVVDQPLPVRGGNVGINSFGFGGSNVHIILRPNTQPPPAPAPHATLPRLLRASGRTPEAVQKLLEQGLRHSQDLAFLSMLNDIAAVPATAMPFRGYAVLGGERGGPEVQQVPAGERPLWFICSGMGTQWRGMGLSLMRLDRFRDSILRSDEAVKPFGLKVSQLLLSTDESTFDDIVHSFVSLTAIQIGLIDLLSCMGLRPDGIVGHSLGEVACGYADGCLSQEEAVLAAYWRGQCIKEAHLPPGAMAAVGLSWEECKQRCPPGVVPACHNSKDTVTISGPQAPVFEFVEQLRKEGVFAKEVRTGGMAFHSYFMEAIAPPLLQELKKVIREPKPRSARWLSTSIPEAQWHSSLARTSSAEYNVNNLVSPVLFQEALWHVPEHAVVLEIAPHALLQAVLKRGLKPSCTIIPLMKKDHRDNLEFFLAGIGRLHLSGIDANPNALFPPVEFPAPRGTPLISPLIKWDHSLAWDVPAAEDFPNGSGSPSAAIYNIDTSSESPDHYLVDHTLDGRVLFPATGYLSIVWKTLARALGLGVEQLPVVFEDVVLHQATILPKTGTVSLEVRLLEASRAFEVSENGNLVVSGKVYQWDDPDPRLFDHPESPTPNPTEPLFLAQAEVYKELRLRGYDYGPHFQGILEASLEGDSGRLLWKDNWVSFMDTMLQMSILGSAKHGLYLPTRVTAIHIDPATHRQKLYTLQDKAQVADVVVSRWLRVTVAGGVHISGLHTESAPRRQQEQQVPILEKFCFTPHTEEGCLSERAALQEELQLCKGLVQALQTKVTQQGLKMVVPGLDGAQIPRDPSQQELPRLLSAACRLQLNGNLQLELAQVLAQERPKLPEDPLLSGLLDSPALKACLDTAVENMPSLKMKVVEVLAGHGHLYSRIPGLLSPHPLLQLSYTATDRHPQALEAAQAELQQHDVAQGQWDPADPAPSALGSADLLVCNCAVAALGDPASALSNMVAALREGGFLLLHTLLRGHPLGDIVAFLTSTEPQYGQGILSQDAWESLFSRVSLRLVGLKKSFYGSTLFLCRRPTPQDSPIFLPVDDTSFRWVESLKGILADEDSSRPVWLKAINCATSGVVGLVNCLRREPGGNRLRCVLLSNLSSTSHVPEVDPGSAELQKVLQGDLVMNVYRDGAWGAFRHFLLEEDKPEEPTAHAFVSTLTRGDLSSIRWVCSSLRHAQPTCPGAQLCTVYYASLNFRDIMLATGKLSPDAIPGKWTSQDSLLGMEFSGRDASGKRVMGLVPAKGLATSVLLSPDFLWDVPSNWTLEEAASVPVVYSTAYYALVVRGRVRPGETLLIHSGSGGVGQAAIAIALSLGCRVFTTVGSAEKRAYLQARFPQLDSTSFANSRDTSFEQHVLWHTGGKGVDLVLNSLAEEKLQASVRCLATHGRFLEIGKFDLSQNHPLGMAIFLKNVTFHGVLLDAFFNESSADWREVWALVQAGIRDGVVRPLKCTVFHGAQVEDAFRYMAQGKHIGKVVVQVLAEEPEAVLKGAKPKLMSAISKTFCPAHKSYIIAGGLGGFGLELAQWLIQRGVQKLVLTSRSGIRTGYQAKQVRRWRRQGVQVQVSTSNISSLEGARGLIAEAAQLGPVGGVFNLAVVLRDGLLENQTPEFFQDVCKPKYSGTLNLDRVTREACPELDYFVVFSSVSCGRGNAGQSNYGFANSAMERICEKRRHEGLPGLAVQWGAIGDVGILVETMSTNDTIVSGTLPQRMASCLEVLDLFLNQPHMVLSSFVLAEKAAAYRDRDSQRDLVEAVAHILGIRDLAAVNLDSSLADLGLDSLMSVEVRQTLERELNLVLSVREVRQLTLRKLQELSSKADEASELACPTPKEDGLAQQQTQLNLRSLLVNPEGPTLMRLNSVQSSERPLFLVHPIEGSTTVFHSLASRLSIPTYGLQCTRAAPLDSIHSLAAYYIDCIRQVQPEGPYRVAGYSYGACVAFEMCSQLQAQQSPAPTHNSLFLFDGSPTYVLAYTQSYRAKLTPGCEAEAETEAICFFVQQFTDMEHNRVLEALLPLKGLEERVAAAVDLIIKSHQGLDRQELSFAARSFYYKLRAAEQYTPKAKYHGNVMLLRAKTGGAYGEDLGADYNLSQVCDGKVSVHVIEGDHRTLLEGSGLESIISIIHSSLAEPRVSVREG

Oc1cccc(-c2ccccc2)c1
inactive: [1]
active: [2] 10 µM

C[C@]12CC[C@@H](O)C[C@@H]1CC[C@@H]1[C@@H]2CC[C@]2(C)C(=O)CC[C@@H]12
active: [2] 3.65 µM

O=[N+]([O-])c1ccc(Nc2ccccc2)cc1
inactive: [1] | [2]

Cc1cc(Cl)ccc1O
inactive: [2]

Oc1c(Br)cc(Br)cc1Br
inactive: [1]
active: [2] 41.3 µM

Oc1c(Cl)cc(Cl)cc1Cl
active: [2] 50 µM
not listed: [1] | [17] | [18] | [19] | [20]
inactive: all other assays above

Oc1cc(Cl)c(Cl)cc1Cl
active: [17] 80.5 µM
not listed: [1] | [2] | [11] | [20]
inactive: all other assays above

CCOP(=O)(OCC)OC(=CCl)c1ccc(Cl)cc1Cl
active: [2] 5.17 µM

Clc1cccc(Cl)c1
active: [17] 78.1 µM
not listed: [1] | [2] | [20]
inactive: all other assays above

CC(C)(C)c1cc([N+](=O)[O-])cc(C(C)(C)C)c1O
inactive: [1] | [2]

O=S1OC[C@@H]2[C@H](CO1)[C@]1(Cl)C(Cl)=C(Cl)[C@@]2(Cl)C1(Cl)Cl (stereo partly specified)
active: [2] 8.22 µM | [20] 50 µM
